PubChem BioAssay AID1159580 (chemical genetic matrix, 2015)
Where “and” joins values, the source holds several entries; their conditions need not be identical. Identical values can stand only once. The campaign covered roughly 5,500 compounds. About 2,000 (36%) were called active. Not shown: some 18% with an inconclusive outcome. No stated cut-off is given here; in the data, active means normalized growth mostly below about 0.91 (no sharp cut-off); inconclusive means no clear call, values can overlap the other calls; inactive means mostly above about 0.92. The list shows a part of the results.

Experiment: chemical genetic growth profiling, strain panel (AID 1159580);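 further: tested at 20 µM; growth read once vehicle control cultures reached saturation at 30 °C; 1 = growth at the plate median or of vehicle wells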
Conditions: S. cerevisiae deletion strains, growth OD

Measured: normalized growth

CC(=O)O[C@@H]1C[C@@]2(C)[C@H](c3ccoc3)C[C@H]3O[C@]32[C@]2(C)C(=O)C(O)=C3C(C)(C)C(=O)C=C[C@]3(C)C12 (stereo not given in full)
inactive: locus YAL021C, strain ccr4, stronger effect = lower value 0.983 | locus YAL030W, strain snc1, stronger effect = lower value 0.968 | locus YBL061C, strain skt5, stronger effect = lower value 0.953 | locus YBR021W, strain FUR4, stronger effect = lower value 1.05 | locus YBR023C, strain chs3, stronger effect = lower value 0.947 | locus YBR171W, strain sec66, stronger effect = lower value 0.929 | locus YBR229C, strain ROT2, stronger effect = lower value 0.927 | locus YBR231C, strain swc5, stronger effect = lower value 0.94 | locus YBR279W, strain paf1, stronger effect = lower value 0.97 | locus YCL016C, strain dcc1, stronger effect = lower value 0.969 | locus YCL061C, strain MRC1, stronger effect = lower value 0.96 | locus YCL069W, strain vba3, stronger effect = lower value 0.956 | locus YCR088W, strain abp1, stronger effect = lower value 0.951 | locus YDL005C, strain med2, stronger effect = lower value 0.958 | locus YDL035C, strain GPR1, stronger effect = lower value 0.914 | locus YDL040C, strain nat1, stronger effect = lower value 0.953 | locus YDL101C, strain DUN1, stronger effect = lower value 0.933 | locus YDL134C, strain PPH21, stronger effect = lower value 0.921 | locus YDL185W, strain tfp1, stronger effect = lower value 0.931 | locus YDR001C, strain nth1, stronger effect = lower value 0.968 | locus YDR069C, strain doa4, stronger effect = lower value 0.942 | locus YDR150W, strain NUM1, stronger effect = lower value 0.969 | locus YDR195W, strain ref2 1.04 | locus YDR297W, strain sur2, stronger effect = lower value 0.954 | locus YDR334W, strain swr1, stronger effect = lower value 0.963 | locus YDR335W, strain msn5, stronger effect = lower value 0.969 | locus YDR388W, stronger effect = lower value 0.951 | locus YEL003W, strain gim4, stronger effect = lower value 0.927 | locus YEL037C, strain rad23, stronger effect = lower value 0.961 | locus YEL061C, strain CIN8 (second series), stronger effect = lower value 0.955 | locus YEL061C, strain CIN8, stronger effect = lower value 0.965 | locus YER015W, strain faa2, stronger effect = lower value 0.966 | locus YER016W, strain bim1, stronger effect = lower value 0.953 | locus YER110C, stronger effect = lower value 0.953 | locus YER111C, strain swi4, stronger effect = lower value 0.94 | locus YFR010W, strain ubp6, stronger effect = lower value 0.955 | locus YGL078C, strain dbp3, stronger effect = lower value 0.975 | locus YGL167C, strain pmr1, stronger effect = lower value 0.957 | locus YGL173C, strain kem1, stronger effect = lower value 0.924 | locus YGL227W, strain vid30, stronger effect = lower value 0.964 | locus YGL240W, strain doc1, stronger effect = lower value 0.94 | locus YGL248W, strain PDE1, stronger effect = lower value 0.933 | locus YGR135W, strain pre9, stronger effect = lower value 0.954 | locus YHR013C, strain ard1, stronger effect = lower value 0.853 | locus YHR027C, strain rpn1, stronger effect = lower value 0.965 | locus YHR030C, strain SLT2, stronger effect = lower value 0.887 | locus YHR079C, strain IRE1 (second series), stronger effect = lower value 0.952 | locus YHR079C, strain IRE1, stronger effect = lower value 0.926 | locus YHR094C, strain hxt1, stronger effect = lower value 0.957 | locus YHR200W, strain rpn10, stronger effect = lower value 0.943 | locus YIL073C, strain SPO22, stronger effect = lower value 0.811 | locus YIL125W, strain kgd1, stronger effect = lower value 0.966 | locus YIR030C, strain dcg1, stronger effect = lower value 0.959 | locus YJL092W, strain hpr5, stronger effect = lower value 0.945 | locus YJL095W, strain BCK1 (second series), stronger effect = lower value 0.967 | locus YJL115W, strain asf1, stronger effect = lower value 0.98 | locus YJL134W, strain LCB3, stronger effect = lower value 0.958 | locus YJL154C, strain vps35, stronger effect = lower value 0.985 | locus YJL164C, strain tpk1, stronger effect = lower value 0.927 | locus YJL168C, strain set2, stronger effect = lower value 0.961 | locus YJL187C, strain SWE1 (second series), stronger effect = lower value 0.958 | locus YJL187C, strain SWE1, stronger effect = lower value 0.953 | locus YJR043C, strain POL32, stronger effect = lower value 0.97 | locus YJR066W, strain TOR1, stronger effect = lower value 0.888 | locus YKL009W, strain mrt4, stronger effect = lower value 0.94 | locus YKL068W, stronger effect = lower value 0.962 | locus YKL085W, strain MDH1 (second series), stronger effect = lower value 0.993 | locus YKL085W, strain MDH1, stronger effect = lower value 0.993 | locus YKL160W, strain elf1, stronger effect = lower value 0.969 | locus YKR026C, strain gcn3, stronger effect = lower value 0.965 | locus YKR091W, strain srl3, stronger effect = lower value 0.971 | locus YLL001W, strain dnm1, stronger effect = lower value 0.979 | locus YLL026W, stronger effect = lower value 0.96 | locus YLL041C, strain sdh2, stronger effect = lower value 0.976 | locus YLR027C, strain aat2, stronger effect = lower value 0.942 | locus YLR058C, strain SHM2, stronger effect = lower value 0.936 | locus YLR102C, strain apc9, stronger effect = lower value 0.958 | locus YLR113W, strain HOG1, stronger effect = lower value 0.911 | locus YLR258W, strain gsy2, stronger effect = lower value 0.948 | locus YLR342W, strain FKS1, stronger effect = lower value 0.921 | locus YLR357W, strain rsc2, stronger effect = lower value 1.03 | locus YLR370C, strain arc18, stronger effect = lower value 0.927 | locus YLR384C, strain iki3, stronger effect = lower value 0.956 | locus YML016C, strain PPZ1, stronger effect = lower value 0.946 | locus YML120C, strain ndi1, stronger effect = lower value 0.961 | locus YML124C, strain tub3, stronger effect = lower value 0.963 | locus YMR058W, strain fet3, stronger effect = lower value 0.937 | locus YMR078C, strain ctf18, stronger effect = lower value 0.925 | locus YMR125W, strain sto1, stronger effect = lower value 0.957 | locus YMR129W, stronger effect = lower value 0.977 | locus YMR205C, strain PFK2, stronger effect = lower value 0.886 | locus YMR223W, strain ubp8, stronger effect = lower value 0.922 | locus YMR307W, strain GAS1, stronger effect = lower value 0.61 | locus YNL067W, strain RPL9B, stronger effect = lower value 0.985 | locus YNL128W, strain TEP1, stronger effect = lower value 0.914 | locus YNL183C, strain NPR1, stronger effect = lower value 0.909 | locus YNL209W, strain ssb2, stronger effect = lower value 0.974 | locus YNL233W, strain BNI4, stronger effect = lower value 0.935 | locus YNL248C, strain rpa49, stronger effect = lower value 0.952 | locus YNL250W, strain rad50, stronger effect = lower value 1.02 | locus YNL271C, strain bni1, stronger effect = lower value 0.945 | locus YNL298W, strain CLA4, stronger effect = lower value 0.953 | locus YNL322C, strain KRE1 (second series), stronger effect = lower value 0.956 | locus YNR049C, strain mso1, stronger effect = lower value 0.959 | locus YOL006C, strain TOP1, stronger effect = lower value 0.771 | locus YOL012C, strain htz1 0.819 | locus YOR001W, strain rrp6, stronger effect = lower value 0.92 | locus YOR061W, strain CKA2, stronger effect = lower value 0.923 | locus YOR069W, strain VPS5, stronger effect = lower value 0.969 | locus YOR070C, strain gyp1, stronger effect = lower value 0.949 | locus YOR080W, strain dia2, stronger effect = lower value 0.965 | locus YOR083W, strain WHI5, stronger effect = lower value 0.976 | locus YOR106W, strain vam3, stronger effect = lower value 0.942 | locus YOR136W, strain idh2, stronger effect = lower value 0.941 | locus YOR231W, strain MKK1, stronger effect = lower value 0.918 | locus YOR265W, strain rbl2, stronger effect = lower value 0.963 | locus YOR290C, strain snf2, stronger effect = lower value 0.929 | locus YOR316C, strain cot1, stronger effect = lower value 0.962 | locus YPL055C, strain LGE1, stronger effect = lower value 0.803 | locus YPL078C, strain atp4, stronger effect = lower value 0.973 | locus YPL106C, strain sse1, stronger effect = lower value 0.974 | locus YPL240C, strain hsp82, stronger effect = lower value 0.956 | locus YPL241C, strain CIN2, stronger effect = lower value 0.966 | locus YPL256C, strain CLN2, stronger effect = lower value 0.91 | locus YPR119W, strain clb2, stronger effect = lower value 0.959 | locus YPR141C, strain kar3, stronger effect = lower value 0.957 | locus YPR167C, strain met16, stronger effect = lower value 0.945
active: locus YAL026C, strain drs2, stronger effect = lower value 0.892 | locus YBR009C, strain hhf1, stronger effect = lower value 0.867 | locus YCL011C, strain gbp2, stronger effect = lower value 0.88 | locus YCL029C, strain bik1, stronger effect = lower value 0.907 | locus YDL074C, strain BRE1, stronger effect = lower value 0.754 | locus YDL192W, strain arf1, stronger effect = lower value 0.822 | locus YDR101C, strain arx1, stronger effect = lower value 0.908 | locus YDR137W, strain rgp1, stronger effect = lower value 0.639 | locus YDR159W, strain sac3, stronger effect = lower value 0.777 | locus YDR162C, strain NBP2, stronger effect = lower value 0.658 | locus YDR318W, strain mcm21, stronger effect = lower value 0.844 | locus YDR392W, strain spt3, stronger effect = lower value 0.326 | locus YDR502C, strain sam2, stronger effect = lower value 0.896 | locus YER155C, strain BEM2 (second series), stronger effect = lower value 0.826 | locus YER155C, strain BEM2, stronger effect = lower value 0.902 | locus YER167W, strain BCK2, stronger effect = lower value 0.896 | locus YGL086W, strain mad1, stronger effect = lower value 0.839 | locus YGL253W, strain hxk2, stronger effect = lower value 0.866 | locus YGR078C, strain PAC10, stronger effect = lower value 0.844 | locus YGR229C, strain SMI1, stronger effect = lower value 0.787 | locus YGR252W, strain gcn5, stronger effect = lower value 0.74 | locus YHR129C, strain ARP1, stronger effect = lower value 0.889 | locus YHR142W, strain chs7, stronger effect = lower value 0.861 | locus YIL066C, strain RNR3, stronger effect = lower value 0.766 | locus YJL129C, strain trk1, stronger effect = lower value 0.822 | locus YJL166W, strain qcr8, stronger effect = lower value 0.873 | locus YKR001C, strain vps1, stronger effect = lower value 0.812 | locus YLR039C, strain RIC1, stronger effect = lower value 0.513 | locus YLR221C, strain rsa3, stronger effect = lower value 0.863 | locus YLR262C, strain YPT6 (second series), stronger effect = lower value 0.669 | locus YLR262C, strain YPT6, stronger effect = lower value 0.483 | locus YLR268W, strain sec22, stronger effect = lower value 0.832 | locus YLR320W, strain mms22, stronger effect = lower value 0.816 | locus YLR371W, strain rom2, stronger effect = lower value 0.731 | locus YLR418C, strain cdc73, stronger effect = lower value 0.35 | locus YML032C, strain rad52, stronger effect = lower value 0.853 | locus YMR231W, strain pep5, stronger effect = lower value 0.927 | locus YNL071W, strain lat1, stronger effect = lower value 0.736 | locus YNL307C, strain MCK1, stronger effect = lower value 0.571 | locus YNR052C, strain pop2, stronger effect = lower value 0.882 | locus YOL147C, strain pex11, stronger effect = lower value 0.818 | locus YOR144C, strain elg1, stronger effect = lower value 0.864 | locus YOR184W, strain ser1, stronger effect = lower value 0.744 | locus YOR270C, strain vph1, stronger effect = lower value 0.776 | locus YPL051W, strain arl3, stronger effect = lower value 0.895 | locus YPR163C, strain tif3, stronger effect = lower value 0.757 | strain wtn01, stronger effect = lower value 0.864
0.749 (active) and 0.918 (inactive): locus YJL095W, strain BCK1, stronger effect = lower value
